From article PMC9911399, “Two distinct binding modes provide the RNA-binding protein RbFox with extraordinary sequence specificity”
Where a chain is given by its changes, count along the chain named. In all, about 16,000 sequences were measured (“ka relative to ugcaugu”: median about 0.096, highest 2% from about 0.35 on). The list comes from a sample in which the highest values are over-represented; it also holds similar and randomly drawn sequences.

B1: ACUUGAG (DNA:RNA)
RNA: GGGAGACCGGAAUUCAGAUUGUCCACUUGAGUUAAAUCCCGUCGUAGCCACCA
DNA 1: CAATCTGAATTCCGGTCTCCC
DNA 2: TGGTGGCTACGACGGGATT
B2: AGGGUAC (DNA:RNA)
RNA: B1 RNA with C26G, U27G, U28G, G29U, G31C
DNA 1: CAATCTGAATTCCGGTCTCCC
DNA 2: TGGTGGCTACGACGGGATT
B3: UUAACCU (DNA:RNA)
RNA: GGGAGACCGGAAUUCAGAUUGUCCUUAACCUUUAAAUCCCGUCGUAGCCACCA
DNA 1: CAATCTGAATTCCGGTCTCCC
DNA 2: TGGTGGCTACGACGGGATT
B4: UCCAUCA (DNA:RNA)
RNA: B3 RNA with U26C, A27C, C29U, U31A
DNA 1: CAATCTGAATTCCGGTCTCCC
DNA 2: TGGTGGCTACGACGGGATT
B5: GGCAGCU (DNA:RNA)
RNA: B3 RNA with U25G, U26G, A27C, C29G
DNA 1: CAATCTGAATTCCGGTCTCCC
DNA 2: TGGTGGCTACGACGGGATT
B6: GUCGAGC (DNA:RNA)
RNA: B3 RNA with U25G, A27C, A28G, C29A, C30G, U31C
DNA 1: CAATCTGAATTCCGGTCTCCC
DNA 2: TGGTGGCTACGACGGGATT
B7: GCAUGGG (DNA:RNA)
RNA: B1 RNA with A25G, U27A, A30G
DNA 1: CAATCTGAATTCCGGTCTCCC
DNA 2: TGGTGGCTACGACGGGATT
B8: GCCAUGG (DNA:RNA)
RNA: B1 RNA with A25G, U27C, U28A, G29U, A30G
DNA 1: CAATCTGAATTCCGGTCTCCC
DNA 2: TGGTGGCTACGACGGGATT
B9: GCAUGGA (DNA:RNA)
RNA: B1 RNA with A25G, U27A, A30G, G31A
DNA 1: CAATCTGAATTCCGGTCTCCC
DNA 2: TGGTGGCTACGACGGGATT
B10: CGCAUGG (DNA:RNA)
RNA: B1 RNA with A25C, C26G, U27C, U28A, G29U, A30G
DNA 1: CAATCTGAATTCCGGTCTCCC
DNA 2: TGGTGGCTACGACGGGATT
B11: GCAAUGG (DNA:RNA)
RNA: B1 RNA with A25G, U27A, U28A, G29U, A30G
DNA 1: CAATCTGAATTCCGGTCTCCC
DNA 2: TGGTGGCTACGACGGGATT
B12: CCAUGGU (DNA:RNA)
RNA: B1 RNA with A25C, U27A, A30G, G31U
DNA 1: CAATCTGAATTCCGGTCTCCC
DNA 2: TGGTGGCTACGACGGGATT
B13: GCAUAGC (DNA:RNA)
RNA: B1 RNA with A25G, U27A, G29A, A30G, G31C
DNA 1: CAATCTGAATTCCGGTCTCCC
DNA 2: TGGTGGCTACGACGGGATT
B14: GUCAUGG (DNA:RNA)
RNA: B3 RNA with U25G, A27C, C29U, C30G, U31G
DNA 1: CAATCTGAATTCCGGTCTCCC
DNA 2: TGGTGGCTACGACGGGATT
B15: GCAUGGC (DNA:RNA)
RNA: B1 RNA with A25G, U27A, A30G, G31C
DNA 1: CAATCTGAATTCCGGTCTCCC
DNA 2: TGGTGGCTACGACGGGATT
B16: GCAUUGG (DNA:RNA)
RNA: B1 RNA with A25G, U27A, G29U, A30G
DNA 1: CAATCTGAATTCCGGTCTCCC
DNA 2: TGGTGGCTACGACGGGATT
B17: GCAUGGU (DNA:RNA)
RNA: B1 RNA with A25G, U27A, A30G, G31U
DNA 1: CAATCTGAATTCCGGTCTCCC
DNA 2: TGGTGGCTACGACGGGATT
B18: GGCAUGG (DNA:RNA)
RNA: B1 RNA with A25G, C26G, U27C, U28A, G29U, A30G
DNA 1: CAATCTGAATTCCGGTCTCCC
DNA 2: TGGTGGCTACGACGGGATT
B19: UGGUGUC (DNA:RNA)
RNA: B1 RNA with A25U, C26G, U27G, A30U, G31C
DNA 1: CAATCTGAATTCCGGTCTCCC
DNA 2: TGGTGGCTACGACGGGATT
B20: AAUUGGG (DNA:RNA)
RNA: B1 RNA with C26A, A30G
DNA 1: CAATCTGAATTCCGGTCTCCC
DNA 2: TGGTGGCTACGACGGGATT

Biological target: T1, RBFOX1 RRM RbFoxmut (Fox-RRM*) (Homo sapiens, UniProt Q9NWB1 109-208, R118D;E147R;N151S;E152T)
T1 sequence: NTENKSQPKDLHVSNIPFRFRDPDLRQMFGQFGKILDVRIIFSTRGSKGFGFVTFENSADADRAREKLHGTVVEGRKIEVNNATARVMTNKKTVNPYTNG
Experiment: EMSA; HiTS-Eq, 1 nM pool, 10 min; buffer printed only for the single-RNA assays: 10 mM Tris pH 7.5, 150 mM NaCl, 3.4 mM EDTA, 0.001% NP-40, 30 C
Conditions: tags: His6 N-terminal (pET28a); label: 5' 32P
Method in brief: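 Relative association constants, normalised to the cognate motif, were derived by comparing read counts of each RNA species with those of the control reaction. The RNA sequenced was the free fraction, separated by 8% native PAGE after a 10 min equilibration in 50 µL of 1 nM 5′-radiolabelled RNA (7 randomized nucleotides) with increasing concentrations of purified wild-type or mutant RbFox RRM.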

Binder	binding signal
B1	0.13 KA relative to UGCAUGU
B2	0.106 KA relative to UGCAUGU
B3	0.0822 KA relative to UGCAUGU
B4	0.0673 KA relative to UGCAUGU
B5	0.0642 KA relative to UGCAUGU
B6	0.0952 KA relative to UGCAUGU
B7	0.322 KA relative to UGCAUGU
B8	0.12 KA relative to UGCAUGU
B9	0.23 KA relative to UGCAUGU
B10	0.804 KA relative to UGCAUGU
B11	0.0714 KA relative to UGCAUGU
B12	0.125 KA relative to UGCAUGU
B13	0.126 KA relative to UGCAUGU
B14	0.154 KA relative to UGCAUGU
B15	0.497 KA relative to UGCAUGU
B16	0.179 KA relative to UGCAUGU
B17	0.753 KA relative to UGCAUGU
B18	0.524 KA relative to UGCAUGU
B19	0.281 KA relative to UGCAUGU
B20	0.0731 KA relative to UGCAUGU
